Growth data for eight compounds are collected here from PubChem BioAssay (NCI).

Test systems include NCI-H23 lung; NCI-H226 lung; NCI-H322M lung; HOP-62 NSCLC; NCI-H460 lung; HOP-92 NSCLC; NCI-H522 lung; A549/ATCC NSCLC; 786-0 renal; COLO 205 colon; DU-145 prostate; K-562 leukemia; MALME-3M melanoma; MDA-MB-231 breast; RXF 393 renal; SF-268 CNS; SF-295 CNS; SF-539 CNS; UACC-257 melanoma; M14 melanoma.
Experiment in all cases: NCI-60 one-dose screen, 48 h (100 = growth as untreated, 0 = no growth, -100 = all killed)
Holding throughout (conditions): 10 µM unless noted

The structures appear in SMILES notation. Compounds without any hit were thinned out: in the full panel of roughly 83,000, 20% have a hit.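 Testing used 96-well plates and a 48-hour single-concentration exposure. Example: -40 means 40% of the starting cells died.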 Values without a mark were called inactive. The source made the active and inactive calls. How the source made its calls: active means growth percent below 10; inactive means the rest.

Take `COc1cc(C(=O)C(=O)c2cc(OC)c(O)c(OC)c2)cc(OC)c1O`: the growth was 101% in the experiment on NCI-H23 lung; 91% in the experiment on NCI-H226 lung; 94.4% with NCI-H322M lung; 93.2% with HOP-62 NSCLC; 101% in the experiment with NCI-H460 lung; 91.7% in the experiment with HOP-92 NSCLC. Further, the growth was 89.6% in the experiment with NCI-H522 lung; 99.5% in the experiment with A549/ATCC NSCLC; 103% with 786-0 renal; 105% in the experiment with COLO 205 colon; 119% in the experiment on DU-145 prostate; 122% in the experiment with K-562 leukemia. In addition, the growth with MALME-3M melanoma is 103%; in the experiment on MDA-MB-231 breast, 97.2%; in the experiment on RXF 393 renal, 104%; in the experiment on SF-268 CNS it was 99.3%; in the experiment on SF-295 CNS, 109%; in the experiment on SF-539 CNS, 97.1%. For the same compound, the growth in the experiment with UACC-257 melanoma was 98.3%; in the experiment on M14 melanoma, 104%.
Regarding `O=C1/C(=C/c2ccc(Br)cc2)COc2ccc(O)c(O)c21`, the growth was 18.3% in the experiment on NCI-H23 lung; 71% in the experiment on NCI-H226 lung; 30.7% in the experiment on NCI-H322M lung; -24.5% (active) in the experiment with HOP-62 NSCLC; 12% with NCI-H460 lung; -33.4% (active) with HOP-92 NSCLC. In addition, the growth was -70.4% (active) in the experiment on NCI-H522 lung; 20.6% in the experiment with A549/ATCC NSCLC; -70.4% (active) with 786-0 renal; 15.4% in the experiment with COLO 205 colon; 6.06% (active) with DU-145 prostate; 5.3% (active) with K-562 leukemia. Moreover, the growth in the experiment on MALME-3M melanoma is -17.2% (active); in the experiment on MDA-MB-231 breast, -4.69% (active); with RXF 393 renal, -49.2% (active); in the experiment with SF-268 CNS, -36.7% (active); with SF-295 CNS, 57.6%; in the experiment on SF-539 CNS, -94.2% (active). The growth with UACC-257 melanoma was 9.86% (active); in the experiment with M14 melanoma it was 9.59% (active).
On to `O=C1OCC2=C1C(c1cccc(F)c1)c1cc3c(cc1N2CCO)OCO3` (stereo not given), for which the growth in the experiment on NCI-H23 lung was 33.4%; in the experiment with NCI-H226 lung, 67.6%; with NCI-H322M lung, 51.2%; with HOP-62 NSCLC, 32%; with NCI-H460 lung, 14.2%; with HOP-92 NSCLC it was 34.6%. Also, the growth in the experiment on NCI-H522 lung is 12.5%; in the experiment on A549/ATCC NSCLC, 43%; with 786-0 renal, 24.5%; in the experiment with COLO 205 colon, 7.08% (active); with DU-145 prostate it was 30.5%; with K-562 leukemia, 9.79% (active). The growth with MALME-3M melanoma is 52.7%; in the experiment with MDA-MB-231 breast, 49.9%; with RXF 393 renal it was 32.6%; with SF-268 CNS, 38.7%; in the experiment on SF-295 CNS, 1.9% (active); in the experiment on SF-539 CNS, 2.82% (active). Also, the figures for the growth in the experiment on UACC-257 melanoma and with M14 melanoma were 75.5% and 12.6%, respectively.
For `Cc1ccc(C)c2c1C(O)(C#Cc1ccccc1)c1ccccc1C2(O)C#Cc1ccccc1` (stereo not given), the growth in the experiment with NCI-H23 lung is 92.4%; with NCI-H226 lung it was 89.9%; in the experiment on NCI-H322M lung it was 55.8%; in the experiment with HOP-62 NSCLC it was 75.1%; in the experiment with NCI-H460 lung, 23.8%; in the experiment on HOP-92 NSCLC, 3% (active). The growth in the experiment on NCI-H522 lung is 57.2%; in the experiment on A549/ATCC NSCLC, 47.5%; with 786-0 renal, 70.5%; in the experiment with COLO 205 colon, 48.4%; in the experiment with DU-145 prostate, 87%; in the experiment with K-562 leukemia, 22.2%. The growth in the experiment with MALME-3M melanoma was 39.2%; with MDA-MB-231 breast it was 77%; with RXF 393 renal it was 64.5%; with SF-268 CNS, 56.5%; in the experiment with SF-295 CNS it was 4.71% (active); in the experiment with SF-539 CNS it was 56.8%. The results for the growth in the experiment with UACC-257 melanoma and in the experiment on M14 melanoma were 63% and 58.9%, respectively.
In the case of `N#Cc1nc(-c2ccc(F)cc2)oc1S(=O)(=O)N1CCN(c2ccc(F)cc2)CC1`, the growth with NCI-H23 lung is 72.8%; with NCI-H226 lung, 91.7%; with NCI-H322M lung, 100%; in the experiment on HOP-62 NSCLC, 109%; with NCI-H460 lung it was 102%; in the experiment on HOP-92 NSCLC it was 123%. Also, the growth in the experiment with NCI-H522 lung is 43.5%; in the experiment with A549/ATCC NSCLC, 104%; in the experiment on 786-0 renal it was 100%; in the experiment on COLO 205 colon, 86.7%; with DU-145 prostate it was 102%; with K-562 leukemia, 17.6%. Besides, the growth is 104% in the experiment on MALME-3M melanoma; 92% in the experiment with MDA-MB-231 breast; 95.3% in the experiment on RXF 393 renal; 106% in the experiment with SF-268 CNS; 106% with SF-295 CNS; 101% in the experiment on SF-539 CNS. Besides, the results for the growth with UACC-257 melanoma and in the experiment with M14 melanoma were 97.9% and 88.2%, respectively.
With `CCCCN1C(=O)/C(=c2\sc3n(c2=O)NC2C(N=3)N(CC)C(=O)N2CC)c2ccccc21` (stereo not given), the growth was 46.9% in the experiment with NCI-H23 lung; 70.4% with NCI-H226 lung; 69.9% in the experiment with NCI-H322M lung; 71.7% in the experiment on HOP-62 NSCLC; 35.3% in the experiment on NCI-H460 lung; 60% in the experiment on HOP-92 NSCLC. Besides, the growth in the experiment with NCI-H522 lung is 21.4%; with A549/ATCC NSCLC, 36.6%; in the experiment on 786-0 renal, 53.6%; in the experiment on COLO 205 colon, 24.9%; in the experiment with DU-145 prostate, 20.6%; with K-562 leukemia, 14.6%. Besides, the growth was 57.6% in the experiment on MALME-3M melanoma; 34.6% with MDA-MB-231 breast; -0.314% (active) in the experiment on RXF 393 renal; 48.6% in the experiment with SF-268 CNS; 69.7% with SF-295 CNS; 13.5% with SF-539 CNS. Moreover, the growth is 31% in the experiment with UACC-257 melanoma and 25.3% in the experiment with M14 melanoma.
As for `COC(=O)/C=C1/SC(=Nc2cccc(Cl)c2)N(CCc2c[nH]c3ccc(O)cc23)C1=O`, the growth is 51.1% in the experiment on NCI-H23 lung; 81.3% in the experiment on NCI-H226 lung; 98.6% with NCI-H322M lung; 15.4% with HOP-62 NSCLC; 37% with NCI-H460 lung; 40.7% in the experiment with HOP-92 NSCLC. In addition, the growth with NCI-H522 lung was 11%; in the experiment with A549/ATCC NSCLC, 78.9%; in the experiment on 786-0 renal it was 19.1%; with COLO 205 colon, 90.3%; in the experiment on DU-145 prostate, 14.4%; in the experiment with K-562 leukemia, 5.71% (active). Moreover, the growth with MALME-3M melanoma is 42.6%; in the experiment on MDA-MB-231 breast, 29.1%; in the experiment on RXF 393 renal, 10.7%; in the experiment with SF-268 CNS it was 25.3%; in the experiment on SF-295 CNS, 64.2%; in the experiment with SF-539 CNS, 0.787% (active). In addition, the growth with UACC-257 melanoma is 31.9%; in the experiment with M14 melanoma, 13%.
Regarding `Cn1cc(-c2csc(-c3cn(C(=O)OC(C)(C)C)c4ccccc34)n2)c2ccnc(Cl)c21`, the growth in the experiment on NCI-H23 lung is 57.1%; in the experiment with NCI-H226 lung it was 46.4%; in the experiment with NCI-H322M lung, 85.3%; in the experiment with HOP-62 NSCLC, 72.4%; in the experiment on NCI-H460 lung it was 22.4%; in the experiment with HOP-92 NSCLC it was 58.5%. Further, the growth is 50% with NCI-H522 lung; 26.8% in the experiment with A549/ATCC NSCLC; 67.2% with 786-0 renal; 39.8% with COLO 205 colon; 74.1% with DU-145 prostate; 68.1% in the experiment with K-562 leukemia. Also, the growth with MALME-3M melanoma is 90%; in the experiment with MDA-MB-231 breast it was 38.3%; with RXF 393 renal, 63.6%; in the experiment on SF-268 CNS, 71.8%; in the experiment on SF-295 CNS, 62.4%; in the experiment on SF-539 CNS, 68.3%. For the same compound, the growth in the experiment on UACC-257 melanoma is 59.5%; with M14 melanoma, 79%.
